Reference: the supplement of paper PMC8387472

Tests used:
Conditions in all cases: mESC; 2uM; 72 h treatment, harvest day 5
[1] = compound: O=c1cc(N2CCOCC2)oc2c(-c3ccc4c(c3)OCCO4)csc12; experiment: fraction of edited reads among all mapped reads; higher = more Cas9 editing
Mercaptopurine (6-MP) = compound: S=c1[nH]cnc2nc[nH]c12 [Mercaptopurine (6-MP)]; experiment: as above
[2] = compound: S=c1nc[nH]c2nc[nH]c12 [6-Mercaptopurine (6-MP) Monohydrate]; experiment: as above
[3] = compound: CC(=O)O/N=C1\C(=O)N(Cc2cc(Cl)ccc2Cl)c2ccc(Cl)cc21; experiment: fraction of microhomology deletions among edited reads; higher = more MH deletions
[4] = compound: CC(C)(C#N)c1ccc(N2C(=O)OCc3cnc4ccc(-c5cnc6ccccc6c5)cc4c32)cc1; experiment: as above
[5] = compound: CCCCOc1c(C(=O)c2c(F)cc(C)cc2F)c[nH]c2nncc1-2; experiment: as above
[6] = compound: CCN1CCN(CC(=O)Nc2ccc(-c3cccc4c(=O)cc(N5CCOCC5)oc34)c3sc4ccccc4c23)CC1; experiment: as above
[7] = compound: CCc1c2c(nc3ccc(OC(=O)N4CCC(N5CCCCC5)CC4)cc13)-c1cc3c(c(=O)n1C2)COC(=O)[C@]3(O)CC [Irinotecan HCl Trihydrate]; experiment: as above
[8] = compound: CCn1c(=O)c(-c2ccc(Cl)cc2Cl)cc2cnc(Nc3ccc(N4CCNCC4)c(F)c3)nc21; experiment: as above
[9] = compound: CNc1ccc([N+](=O)[O-])c(Nc2ccc3[nH]ncc3c2)n1; experiment: as above

Target | fraction of edited reads among all mapped reads [1] | fraction of edited reads among all mapped reads (Mercaptopurine (6-MP)) | fraction of edited reads among all mapped reads [2] | fraction of microhomology deletions among edited reads [3] | fraction of microhomology deletions among edited reads [4] | fraction of microhomology deletions among edited reads [5] | fraction of microhomology deletions among edited reads [6] | fraction of microhomology deletions among edited reads [7] | fraction of microhomology deletions among edited reads [8] | fraction of microhomology deletions among edited reads [9]
5.0 (DMSO control at this site: 1-bp insertion 0.214, MH deletion 0.567, edited 0.105) CGCTGACCCGAGACCTACGCGAACCGAAATCGGCGACCGGTGCGCAAGCAGGGCTGGCGTC | 0.0695 | 0.151 | 0.0997 | 0.593 | 0.605 | 0.588 | 0.705 | 0.563 | 0.617 | 0.552
43.0 (DMSO control at this site: 1-bp insertion 0.134, MH deletion 0.714, edited 0.104) AGTTTAACTTACTCCGGCCAAAAAAGAACTGCACCTCTGGAGCGGGTTAGTGGTGGTGGTA | 0.0695 | 0.165 | 0.114 | 0.72 | 0.687 | 0.69 | 0.711 | 0.676 | 0.77 | 0.703
39.0 (DMSO control at this site: 1-bp insertion 0.328, MH deletion 0.371, edited 0.204) CTGCACAGTCACTTAGGATAGGAGAAGATGATGTATAGGGTTTAGTGGGAGATGTTGCAAG | 0.121 | 0.243 | 0.167 | 0.412 | 0.405 | 0.358 | 0.539 | 0.384 | 0.367 | 0.332
32.0 (DMSO control at this site: 1-bp insertion 0.03, MH deletion 0.85, edited 0.898) AGAAGTCCAGGATCAGGGGGACTGGGGTCGGGAGGGTGGGGCAGGAAGGAAGCCAGAATCA | 0.84 | 0.906 | 0.874 | 0.93 | 0.904 | 0.914 | 0.912 | 0.901 | 0.905 | 0.895
22.0 (DMSO control at this site: 1-bp insertion 0.573, MH deletion 0.229, edited 0.045) CTGATGGTTGAAGGATTTAGCCGGGGTCCTAGACGCCGGGGTCCTAGACGAAAGGGCCACG | 0.0255 | 0.0686 | 0.0558 | 0.159 | 0.162 | 0.122 | 0.296 | 0.125 | 0.168 | 0.117
19.0 (DMSO control at this site: 1-bp insertion 0.121, MH deletion 0.101, edited 0.057) TCTGCAGGGGTCGGAACCCGGGGGCTAGGGCTATCCCGGGGGCTAGGGCTATTAGCGAACC | 0.0353 | 0.0901 | 0.0729 | 0.203 | 0.175 | 0.215 | 0.187 | 0.222 | 0.147 | 0.197
40.0 (DMSO control at this site: 1-bp insertion 0.072, MH deletion 0.192, edited 0.189) GCGAATCAACTGTTCAACAACAGCAGCAGCCACCTGGAGGACTACAGTGGCCTGTCCGTGT | 0.107 | 0.24 | 0.175 | 0.2 | 0.177 | 0.179 | 0.26 | 0.196 | 0.21 | 0.184
27.0 CCAGAATTAGAACATATCATCTGGACCCTTTTCCATCTGGACCCTTTTCCAGCACACCCTG | 0.0389 | 0.0718 | 0.0546 | 0.162 | 0.195 | 0.138 | – | 0.0693 | – | 0.225
25.0 (DMSO control at this site: 1-bp insertion 0.017, MH deletion 0.774, edited 0.143) GGGCCTGAATGGTGTGGACATCTACTCGCTGGTGAGCTGGTGACTGAAAACATTCAGTGGC | 0.105 | 0.193 | 0.126 | 0.806 | 0.772 | 0.766 | 0.787 | 0.759 | 0.783 | 0.778
